Data on 75 compounds can be found in PubChem BioAssay AID743287 (Broad Institute, 2014).

Where “and” joins values, the source holds several entries; their conditions need not be identical. Identical values can stand only once. The whole screen tested about 370,000 compounds, of which about 2,300 (0.62%) were called active. What follows is part of a selection rich in actives, with near analogues and random picks from the rest. A number with no mark means an inactive call.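 How the source made its calls: active means lowest replicate activation of at least 40%, so every replicate reaches that level; inactive means the rest.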

A short description of the test: GLuc luminescence reporter in INS-1E cells, primary screen for activators of glucose-dependent secretion of insulin (AID 743287).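 Further: 0% = median of neutral control wells and 100% = median of IBMX positive control wells.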 The following applies: INS-1E GLuc reporter insulin secretion, 2-3 h, at 16.6 µM, hits give high values.
On to `C[C@H](O)C#Cc1ccc2c(c1)O[C@H](CN(C)C(=O)C1CCCCC1)[C@@H](C)CN([C@H](C)CO)S2(=O)=O`, for which the activation is 4.13%.
For the compound `CCN(CC)S(=O)(=O)c1ccc2nc(COC(=O)c3n[nH]c4ccccc34)[nH]c2c1`, the activation was 57.7% (active).
On to `Cc1ccc(C)c(NC(=O)NNC(=O)c2ccc3ccccc3c2O)c1`, for which the activation is -0.162%.
Next, `CC(=O)N1[C@H](CN(C)S(=O)(=O)c2ccccc2)[C@H](c2ccccc2)[C@@H]1CO`: 2.97%; `CC(C)NC(=O)Nc1ccc2c(c1)CC(=O)N(C)C[C@@H](C)[C@@H](CN(C)C(=O)OC(C)(C)C)O2`: 9.38%; `C[C@@H]1CN([C@H](C)CO)C(=O)c2cccc(NC(=O)CCCCCC(=O)Nc3ccccc3N)c2O[C@H]1CN(C)Cc1ccc(Oc2ccccc2)cc1`: -51.6%.
Next, `COC(=O)C1=C(C)NC(=S)NC1c1ccc(OCC(=O)N2CC(C)OC(C)C2)c(OC)c1` (stereo not given): 8.95%; `COc1ccc(C(=O)OCC(=O)Nc2cccc(C(C)=O)c2)cc1OC`: 67.3% (active).
Next, `O=C(COc1ccc(-c2ccccc2)cc1)NN=C1CCCC1`: 11%; `CN1C(=O)c2cc(NC(=O)C3CCC3)ccc2OC[C@@H]2O[C@@H](CC(=O)NCc3ccccc3F)CC[C@@H]21`: 19.7%.
Regarding `COc1ccc(-c2cc(C(=O)N(C)Cc3ccc(OC)c(OC)c3OC)c3ccccc3n2)cc1OC`, the activation was 62.1% (active).
Next, `COc1ccc(CN(C)C[C@H]2Oc3c(NC(=O)c4cnccn4)cccc3C(=O)N([C@H](C)CO)C[C@@H]2C)cc1`: 3%; `O=C(NCC[C@@H]1CC[C@@H](NS(=O)(=O)c2ccc(Cl)cc2)[C@@H](CO)O1)c1ccccc1F`: 6.92%.
Next, `COC(=O)C1=C(C)N(Cc2ccccc2)C(=NCCCOC(C)C)N[C@H]1c1ccccc1`: -19.7%; `Cc1cccc(-c2ccc(C3[C@H]4CNC[C@@H]3N4S(=O)(=O)c3ccccc3F)cc2)c1` (stereo not given in full): -12.2% and 1.38%; `C/C=C/c1ccc(C2[C@H]3CNC[C@@H]2N3CC2CCOCC2)cc1` (stereo not given in full): 8.12%.
Regarding `COc1ccc2c3c(n(C)c2c1)[C@@H](CO)NCC31CN(S(=O)(=O)c2cccc(C)c2)C1`, the activation was 14.9%.
Next, `COc1ccc2c3c(n(C)c2c1)[C@H](CO)N(C(=O)NC(C)C)CC31CN(CC2CCCCC2)C1`: -8.45%; `O=S(=O)(NCCc1ccc(Cl)cc1)c1cccs1`: -20.9%.
Next, `Cc1cc(NC(=O)COc2ccccc2C#N)no1`: 10.8%.
Regarding `C[C@@H]1CN([C@H](C)CO)C(=O)c2cc(NS(=O)(=O)c3ccc(F)cc3)ccc2O[C@@H]1CN(C)S(C)(=O)=O`, the activation was 12.8%.
Next, `C[C@@H]1CN([C@@H](C)CO)C(=O)CCCn2cc(nn2)CO[C@@H]1CN(C)S(=O)(=O)c1ccccc1C#N`: 4.61%; `Cc1ccc(-c2ccc3c(c2)O[C@@H](CN(C)C(=O)NC(C)C)[C@@H](C)CN([C@H](C)CO)S3(=O)=O)cc1`: 4.12%; `OC(c1ccccc1)(c1ccccc1)C1CCN(CCCOc2ccc(-c3ccsc3)cc2)CC1`: 83.7% (active).
As to `O=C(CC(c1ccccc1)c1cc(Cl)ccc1O)NCCN1CCOCC1` (stereo not given), the activation is -15%.
Next, `CCCCCc1c(-c2ccc(OC)c(OC)c2)ncn1CCc1ccccc1OC`: -29.6%; `COc1ccccc1CNC(=O)C[C@H]1C[C@@H]2c3cc(NC(=O)Nc4ccccc4F)ccc3O[C@@H]2[C@H](CO)O1`: 13.4%; `CCn1c(SCC(=O)Nc2ccc3c(c2)OCCO3)nnc1C(C)C`: 13.3%.
Next, `CC(C)c1ccc(NS(=O)(=O)c2cn(C)c(=O)n(C)c2=O)cc1`: 18.1%; `C[C@H]1CN([C@@H](C)CO)C(=O)c2cccc(NC(=O)Nc3ccc(C(F)(F)F)cc3)c2O[C@H]1CN(C)CC1CCCCC1`: -0.988%.
Next, `Brc1ccccc1/C=N/Nc1nc2ccccc2o1`: 46.6% (active); `Cc1ccc(S(=O)(=O)N(C)C[C@@H]2Oc3ccc(NC(=O)Nc4ccc(F)cc4)cc3C(=O)N([C@H](C)CO)C[C@@H]2C)cc1`: -24.3%.
As to `COc1ccc2c3c(n(C)c2c1)[C@@H](CO)N(Cc1ccccc1OC)CC31CN(CC2CCOCC2)C1`, the activation is 10%.
Regarding `CCCNC(=O)N1CC2(CN(C(=O)C3CCCCC3)C2)c2c([nH]c3cc(OC)ccc23)[C@@H]1CO`, the activation was 13.6%.
Next, `CCCc1cc(=O)oc2c(C)c(OCC(=O)NCc3ccccn3)ccc12`: 11.9%.
Regarding `CC1CN(Cc2ccco2)C(=S)N(c2ccccc2)C1=O` (stereo not given), the activation was 10.7%.
Next, `COc1ccc(CN2CCOC2=O)cc1OC`: 59.2% (active); `CC(=O)N1CCc2c(sc(NC(=O)CCS(=O)(=O)c3ccc(C)cc3)c2C(N)=O)C1`: 4.75%.
Next, `Cc1ccc2c(C)c(C(=O)N(C)CCC3CCCCO3)oc2c1C` (stereo not given): 0.532%; `COc1cccc(-c2ccc3n(c2=O)C[C@@H]2[C@@H](CO)[C@H](C(=O)NC4CCC4)[C@H]3N2C)c1`: 7.74%.
Next, `COc1ccc(/C=C/C(=O)Nc2ccc3c(c2)OCCO3)cc1OC`: 53.8% (active).
Consider `CN1c2ccc(-c3cccc(F)c3)cc2[C@H]2[C@H](CCN2C(=O)C2CCCC2)[C@@H]1CO`, for which the activation was -41.3%.
`C[C@@H]1CCCCO[C@H](CN(C)C(=O)Cc2ccccc2)[C@H](C)CN([C@@H](C)CO)C(=O)c2cc(NS(=O)(=O)c3ccc(F)cc3)ccc2O1`: the activation is -21.1%.
Next, `C/C=C/c1ccc(OCCOc2ccc(C=O)cc2OC)c(OC)c1`: 10.7%; `O=C(Nc1ccc2c(c1)OCO2)c1sc2cc(Cl)ccc2c1Cl`: 69.2% (active).
`CNC[C@@H]1Oc2ccc(N(C)C)cc2CC(=O)N(C)C[C@@H]1C`: the activation was 2%.
Next, `NC(=O)Nc1ccccc1C(=O)NCCc1ccccc1`: 16.6%; `COCC(=O)Nc1ccc2c(c1)OC[C@H](C)NC[C@@H](C)[C@H](OC)CN(C)C2=O`: -5.25%; `Nc1nc2c(Br)ccc(Br)c2cc1C(=O)NCCc1ccccc1`: 41.1% (active).
With `O=C(C[C@H]1CC[C@H]2[C@@H](COC[C@@H](O)CN2S(=O)(=O)c2ccc(Cl)cc2)O1)NCCN1CCCCC1`, the activation is 17.3%.
Next, `COC(=O)N1Cc2ccnnc2CC1c1ccccc1Br` (stereo not given): 5.66%; `COc1ccc(-c2cc(NC=O)c3ncc(-c4ccccc4)n3c2)cc1OC`: 2.43%.
Turning to `C[C@H]1CN([C@@H](C)CO)C(=O)Cc2cc(NC(=O)Cn3cnnn3)ccc2O[C@@H]1CN(C)Cc1ccc(-c2ccccc2)cc1`, the activation was -17.4%.
Next, `CO[C@@H]1CN(C)C(=O)c2cc(NC(=O)c3cccc(Oc4ccccc4)c3)ccc2OC[C@H](C)NC[C@@H]1C`: -6.99%; `CC1CN(Cc2ccccc2)C(=S)NC1=O` (stereo not given): 41.2% (active).
`COc1ccc(CCNC(=O)NS(=O)(=O)c2ccc(C)cc2)cc1OC`: the activation is 58.1% (active).
Next, `C[C@H](NC(=O)[C@@H]1[C@@H](CO)[C@@H]2Cn3c(ccc(-c4cccc(F)c4)c3=O)[C@@H]2N1C)c1ccccc1`: -1.52%; `C[C@H]1CN([C@@H](C)CO)C(=O)c2c(c3ccccc3n2C)-c2ccccc2CO[C@@H]1CN(C)C(=O)Nc1ccnc(N2CCOCC2)c1`: -10.3%.
For the compound `Cc1ccc(OCCC(=O)OCC(=O)N2c3ccccc3NC(=O)C2(C)C)cc1`, the activation was -29.1%.
With `Cc1ccc(S(=O)(=O)N(C)C[C@H]2Oc3c(NS(=O)(=O)c4ccc(Cl)cc4)cccc3C(=O)N([C@H](C)CO)C[C@@H]2C)cc1`, the activation was 11.6%.
Next, `COC(=O)CSc1nc2ccccc2c(=O)n1Cc1ccccc1`: 50% (active); `C[C@@H]1CN([C@H](C)CO)C(=O)c2cc(NC(=O)Cn3cnnn3)ccc2O[C@@H]1CN(C)C(=O)Nc1ccc2c(c1)OCO2`: 6.33%.
Next, `C[C@H](O)C#Cc1cnc2c(c1)C(=O)N([C@@H](C)CO)C[C@H](C)[C@H](CN(C)C(=O)c1ccccc1)O2`: 11.8%; `CCCC(=O)Nc1ccc2c(c1)C(=O)N(C)[C@@H]1CC[C@H](CC(=O)NCCOC)O[C@H]1CO2`: -1.04%.
For the compound `Cc1cc(NCc2cccnc2)no1`, the activation was -3.31%.
Next, `COc1cccc(-c2cnc3c(NC(C)=O)cc(-c4cccc(NC(C)=O)c4)cn23)c1`: -1.53%; `CO[C@H]1CN(C)C(=O)c2ccc(NC(=O)NC(C)C)cc2OC[C@H](C)N(Cc2cncnc2)C[C@@H]1C`: -3.42%.
Next, `O=C1NCCOCc2cn(nn2)CC[C@@H]1Cc1ccccc1`: 9.64%; `O=C(N[C@H](Cc1ccccc1)C(=O)N1CCCN(Cc2cccs2)CC1)[C@H]1O[C@@H](n2ccc(=O)[nH]c2=O)[C@H](O)[C@@H]1O`: 13%; `COCCNc1nc(N)c([N+](=O)[O-])c(N2CCCCCC2)n1`: 52.3% (active).
Next, `CC1CCN(c2nc3c(c(=O)[nH]c(=O)n3C)n2CCCc2ccccc2)CC1`: 3.62%.
On to `COCCNC(=S)N(Cc1cccnc1)Cc1ccc(OC)c(OC)c1`, for which the activation was 53.5% (active).
As for `O=C(CN(CC1CCCO1)C(=O)CNS(=O)(=O)c1ccccc1)NCc1ccccc1` (stereo not given), the activation was 1.79%.
Next, `C[C@H](CO)N1C[C@H](C)[C@H](CN(C)S(C)(=O)=O)Oc2ncc(C3=CCCC3)cc2C1=O`: 23.9%; `O=C(C1CCCC1)N1CC2(C1)[C@H](c1ccccc1)[C@H](CO)N2CCC(F)(F)F`: -20.6%.
